Source: PubChem BioAssay (EPA / NIEHS)
Active and inactive are the calls of the source. How the source made its calls: active means hit-call score of the fitted dose curve at least 0.9, where 1 is the maximum; inactive means score below 0.9.

Tests used:
Settings in all cases: mRNA level, 48 h; actives raise or lower the signal
[1] = read-out: Potassium channel subfamily K member 1 (KCNK1), KCNK1 (gene 3775); assay: LTEA_HepaRG_KCNK1: Life Technologies and Expression Analysis (LTEA) Assay for Potassium channel subfamily K member 1 (KCNK1) using HepaRG (AID 2283511)
In short: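 Differentiated human HepaRG cells in serum-free induction medium were exposed in duplicate for 48 h to 8 half-log concentrations up to 100 uM in 0.5% DMSO. KCNK1 mRNA was measured by TaqMan qRT-PCR, normalized to ACTB, GAPDH and POLR2A, and fitted bidirectionally versus DMSO.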

[2] = read-out: Keratin 19 (KRT19), KRT19 (gene 3880); assay: LTEA_HepaRG_KRT19: Life Technologies and Expression Analysis (LTEA) Assay for Keratin 19 (KRT19) using HepaRG (AID 2283512)
In short: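 Differentiated HepaRG cells in serum-free induction medium, exposed 48 h in duplicate to 8 half-log concentrations up to 100 uM in 0.5% DMSO. KRT19 mRNA by qRT-PCR, normalized to ACTB, GAPDH, POLR2A; bidirectional fit vs DMSO.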

[3] = read-out: Lipase C (LIPC), LIPC (gene 3990); assay: LTEA_HepaRG_LIPC: Life Technologies and Expression Analysis (LTEA) Assay for Lipase C (LIPC) using HepaRG (AID 2283514)
In short: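 Differentiated human HepaRG cells in serum-free induction medium were exposed in duplicate for 48 h to eight concentrations (top 100 uM, half-log steps, 0.5% DMSO). LIPC mRNA was quantified by TaqMan qRT-PCR, normalized to ACTB, GAPDH and POLR2A, with bidirectional fitting versus DMSO.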

[4] = read-out: Lipoprotein lipase (LPL), LPL (gene 4023); assay: LTEA_HepaRG_LPL: Life Technologies and Expression Analysis (LTEA) Assay for Lipoprotein lipase (LPL) using HepaRG (AID 2283515)
In short: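 Differentiated human HepaRG cells in serum-free induction medium were exposed in duplicate for 48 h to eight half-log concentrations (top 100 uM) in 0.5% DMSO. LPL mRNA was quantified by TaqMan qRT-PCR, normalized to ACTB, GAPDH and POLR2A.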

[5] = read-out: MicroRNA 122 (MIR122), gene 406906; assay: LTEA_HepaRG_MIR122: Life Technologies and Expression Analysis (LTEA) Assay for MicroRNA 122 (MIR122) using HepaRG (AID 2283516); further: the transcript read is the microRNA miR-122
In short: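 Differentiated human HepaRG cells in serum-free induction medium exposed 48 h to 8 half-log concentrations from 100 uM in 0.5% DMSO, duplicate. MIR122 quantified by Fluidigm TaqMan qRT-PCR, normalised to ACTB, GAPDH, POLR2A; fold change fitted bidirectionally versus DMSO.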

[6] = read-out: matrix metalloproteinase-10 (MMP10), MMP10 (gene 4319); assay: LTEA_HepaRG_MMP10: Life Technologies and Expression Analysis (LTEA) Assay for matrix metalloproteinase-10 (MMP10) using HepaRG (AID 2283517)
In short: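 HepaRG, collagen I, ~100,000 cells/well; serum-free induction medium; 48 h exposure, duplicate, 8-pt half-log to 100 uM, 0.5% DMSO. Readout: TaqMan qRT-PCR, normalized to ACTB/GAPDH/POLR2A; bidirectional fit vs DMSO.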

MYC, MYC (gene 4609) = assay: LTEA_HepaRG_MYC: Life Technologies and Expression Analysis (LTEA) Assay for MYC using HepaRG (AID 2283518)
In short: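 Differentiated HepaRG cells exposed 48 h in serum-free induction medium to 8 concentrations (top 100 uM, half-log steps; 0.5% DMSO), duplicate. MYC mRNA measured by Fluidigm qRT-PCR, normalized to ACTB, GAPDH, POLR2A; bidirectional fit versus DMSO.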

[7] = read-out: matrix metalloproteinase-3 (MMP3), MMP3 (gene 4314); assay: LTEA_HepaRG_MMP3: Life Technologies and Expression Analysis (LTEA) Assay for matrix metalloproteinase-3 (MMP3) using HepaRG (AID 2283519)
In short: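 Differentiated human HepaRG cells, plated 48 h on collagen I, were exposed in duplicate for 48 h in serum-free induction medium to eight half-log concentrations up to 100 uM in 0.5% DMSO. MMP3 mRNA was quantified by TaqMan qRT-PCR, normalised to ACTB, GAPDH and POLR2A.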

[8] = read-out: Paternally Expressed 10 (PEG10), PEG10 (gene 23089); assay: LTEA_HepaRG_PEG10: Life Technologies and Expression Analysis (LTEA) Assay for Paternally Expressed 10 (PEG10) using HepaRG (AID 2283520)
In short: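 Differentiated HepaRG cells exposed 48 h in serum-free induction medium to eight half-log concentrations topping at 100 uM, 0.5% DMSO, in duplicate. PEG10 mRNA quantified by TaqMan qRT-PCR, normalized to ACTB, GAPDH and POLR2A; bidirectional fit versus DMSO.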

[9] = read-out: Protein phosphatase 2A (PPP2R4), PTPA (gene 5524); assay: LTEA_HepaRG_PPP2R4: Life Technologies and Expression Analysis (LTEA) Assay for Protein phosphatase 2A (PPP2R4) using HepaRG (AID 2283522)
In short: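 Differentiated human HepaRG cells in serum-free induction medium were exposed 48 h to 8 concentrations (top 100 µM, half-log steps, duplicate) in 0.5% DMSO. PPP2R4 mRNA was measured by TaqMan qRT-PCR, normalised to ACTB, GAPDH and POLR2A, and fitted bidirectionally versus DMSO.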

[10] = read-out: Phosphatase and tensin (PTEN), PTEN (gene 5728); assay: LTEA_HepaRG_PTEN: Life Technologies and Expression Analysis (LTEA) Assay for Phosphatase and tensin (PTEN) using HepaRG (AID 2283523)
In short: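 Differentiated human HepaRG cells, plated 48 h then switched to serum-free induction medium, were exposed in duplicate for 48 h to eight half-log concentrations up to 100 uM in 0.5% DMSO. PTEN mRNA measured by TaqMan qRT-PCR, normalized to ACTB/GAPDH/POLR2A, bidirectional fit versus DMSO.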

[11] = read-out: solute carrier (SLC22A1), SLC22A1 (gene 6580); assay: LTEA_HepaRG_SLC22A1: Life Technologies and Expression Analysis (LTEA) Assay for solute carrier (SLC22A1) using HepaRG (AID 2283524)
In short: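 Human HepaRG cells were plated 48 h, switched to serum-free induction medium, then exposed in duplicate for 48 h to 8-point half-log series from 100 uM in 0.5% DMSO. SLC22A1 mRNA measured by qRT-PCR, normalized to ACTB/GAPDH/POLR2A, fitted bidirectionally versus DMSO.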

[12] = read-out: Pyruvate Dehydrogenase Kinase 4 (PDK4), PDK4 (gene 5166); assay: LTEA_HepaRG_PDK4: Life Technologies and Expression Analysis (LTEA) Assay for Pyruvate Dehydrogenase Kinase 4 (PDK4) using HepaRG (AID 2283525)
In short: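 Differentiated human HepaRG cells, pre-cultured 48 h, were exposed in duplicate for 48 h in serum-free induction medium to eight half-log concentrations up to 100 uM in 0.5% DMSO. PDK4 mRNA was quantified by qRT-PCR, normalized to ACTB, GAPDH and POLR2A, bidirectional fitting versus DMSO.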

[13] = read-out: Nuclear factor erythroid 2-related factor 2 (Homo sapiens) (UniProt Q16236); assay: LTEA_HepaRG_NFE2L2: Life Technologies and Expression Analysis (LTEA) Assay for Nuclear factor erythroid 2-related factor 2 (NFE2L2) Transcription Factor using HepaRG (AID 2283527)
In short: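 Differentiated human HepaRG cells in serum-free induction medium were exposed for 48 h to eight concentrations (top 100 uM, half-log dilutions, 0.5% DMSO), in duplicate. NFE2L2 mRNA was quantified by TaqMan qRT-PCR, normalized to ACTB, GAPDH and POLR2A, with bidirectional fitting versus DMSO.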

[14] = read-out: succinate dehydrogenase complex iron sulfur subunit B (SDHB), SDHB (gene 6390); assay: LTEA_HepaRG_SDHB: Life Technologies and Expression Analysis (LTEA) Assay for succinate dehydrogenase complex iron sulfur subunit B (SDHB) using HepaRG (AID 2283528)
In short: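 Readout is SDHB transcript level by qRT-PCR, normalised to three housekeeping genes and fitted bidirectionally against 0.5% DMSO vehicle. Human HepaRG cells were treated for 48 h at up to 100 uM.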

[15] = read-out: Signal transducer and activator of transcription 3 (Homo sapiens) (UniProt P40763); assay: LTEA_HepaRG_STAT3: Life Technologies and Expression Analysis (LTEA) Assay for Signal transducer and activator of transcription (STAT3) using HepaRG (AID 2283529)
In short: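 Differentiated human HepaRG cells in serum-free induction medium were exposed in duplicate for 48 h to eight half-log concentrations up to 100 uM in 0.5% DMSO. STAT3 mRNA was quantified by TaqMan qRT-PCR, normalized to ACTB, GAPDH and POLR2A, and fitted bidirectionally against DMSO.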

[16] = read-out: solute carrier (SLCO1B1), SLCO1B1 (gene 10599); assay: LTEA_HepaRG_SLCO1B1: Life Technologies and Expression Analysis (LTEA) Assay for solute carrier (SLCO1B1) using HepaRG (AID 2283530)
In short: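 Differentiated human HepaRG cells were exposed for 48 h in serum-free induction medium to eight half-log concentrations, top 100 uM, in 0.5% DMSO. SLCO1B1 mRNA was measured by qRT-PCR, normalized to ACTB, GAPDH and POLR2A, and fitted bidirectionally against DMSO.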

[17] = read-out: Nuclear factor NF-kappa-B p105 subunit (Homo sapiens) (UniProt P19838); assay: LTEA_HepaRG_NFKB1: Life Technologies and Expression Analysis (LTEA) Assay for Nuclear Factor Kappa B Subunit 1 (NFKB1) using HepaRG (AID 2283521)
In short: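 HepaRG, 48 h exposure; 8-pt half-log series from 100 uM in 0.5% DMSO; duplicates. Readout: NFKB1 mRNA by qRT-PCR (Fluidigm arrays), housekeeping-normalized. Gain/loss fit vs DMSO baseline.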

[18] = read-out: NAD(P)H dehydrogenase [quinone] 1 (NQO1), NQO1 (gene 1728); assay: LTEA_HepaRG_NQO1: Life Technologies and Expression Analysis (LTEA) Assay for NAD(P)H dehydrogenase [quinone] 1 (NQO1) using HepaRG (AID 2283526)
In short: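 Differentiated human HepaRG cells in serum-free induction medium, dosed in duplicate for 48 h at 8 half-log concentrations up to 100 uM in 0.5% DMSO. NQO1 mRNA by qRT-PCR normalized to ACTB, GAPDH, POLR2A; bidirectional fit versus DMSO baseline.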

Measured: AC50

Nuclear factor erythroid 2-related factor 2 (Homo sapiens), sequence (Q16236 whole entry, looked up): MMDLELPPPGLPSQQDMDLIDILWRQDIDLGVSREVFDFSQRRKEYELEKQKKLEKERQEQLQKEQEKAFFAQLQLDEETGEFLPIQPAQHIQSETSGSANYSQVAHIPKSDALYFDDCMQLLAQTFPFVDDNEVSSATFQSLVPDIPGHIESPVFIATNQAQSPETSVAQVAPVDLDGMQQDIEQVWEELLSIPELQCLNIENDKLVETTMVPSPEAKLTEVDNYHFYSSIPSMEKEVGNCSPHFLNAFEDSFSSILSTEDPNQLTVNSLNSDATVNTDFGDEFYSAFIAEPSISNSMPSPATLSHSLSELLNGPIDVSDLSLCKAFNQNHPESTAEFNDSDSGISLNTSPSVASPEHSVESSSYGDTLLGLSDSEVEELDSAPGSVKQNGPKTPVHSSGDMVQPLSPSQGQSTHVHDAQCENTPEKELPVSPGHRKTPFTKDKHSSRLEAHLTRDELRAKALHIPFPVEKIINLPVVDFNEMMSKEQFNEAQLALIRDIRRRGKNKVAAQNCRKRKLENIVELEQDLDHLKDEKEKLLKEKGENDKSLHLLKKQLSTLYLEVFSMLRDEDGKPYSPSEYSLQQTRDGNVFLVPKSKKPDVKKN
Nuclear factor NF-kappa-B p105 subunit (Homo sapiens), sequence (P19838 whole entry, looked up): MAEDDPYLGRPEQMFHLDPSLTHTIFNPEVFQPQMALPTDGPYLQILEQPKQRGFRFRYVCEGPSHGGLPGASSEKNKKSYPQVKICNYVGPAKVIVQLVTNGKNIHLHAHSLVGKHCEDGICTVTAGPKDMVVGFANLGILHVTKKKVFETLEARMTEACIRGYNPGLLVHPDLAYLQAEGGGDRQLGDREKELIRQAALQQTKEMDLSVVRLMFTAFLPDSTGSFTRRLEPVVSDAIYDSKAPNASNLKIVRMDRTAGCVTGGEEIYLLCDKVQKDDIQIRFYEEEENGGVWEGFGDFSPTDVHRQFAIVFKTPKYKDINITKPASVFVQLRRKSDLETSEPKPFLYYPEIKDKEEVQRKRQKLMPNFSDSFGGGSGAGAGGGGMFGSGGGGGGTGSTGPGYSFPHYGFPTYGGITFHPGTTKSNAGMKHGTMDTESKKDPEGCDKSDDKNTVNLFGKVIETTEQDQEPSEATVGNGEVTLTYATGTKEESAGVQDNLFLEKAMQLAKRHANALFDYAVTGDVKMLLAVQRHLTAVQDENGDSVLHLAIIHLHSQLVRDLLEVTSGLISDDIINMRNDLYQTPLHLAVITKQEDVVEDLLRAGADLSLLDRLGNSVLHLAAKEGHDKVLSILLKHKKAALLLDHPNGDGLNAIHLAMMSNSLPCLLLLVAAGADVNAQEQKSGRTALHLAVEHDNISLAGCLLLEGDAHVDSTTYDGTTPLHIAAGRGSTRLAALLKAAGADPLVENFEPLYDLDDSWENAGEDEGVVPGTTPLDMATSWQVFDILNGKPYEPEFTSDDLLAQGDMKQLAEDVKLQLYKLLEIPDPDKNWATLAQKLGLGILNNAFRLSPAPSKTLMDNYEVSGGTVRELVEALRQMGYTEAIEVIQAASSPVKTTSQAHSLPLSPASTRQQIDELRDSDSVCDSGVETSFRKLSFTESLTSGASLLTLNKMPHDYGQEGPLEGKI
Signal transducer and activator of transcription 3 (Homo sapiens), sequence (P40763 whole entry, looked up): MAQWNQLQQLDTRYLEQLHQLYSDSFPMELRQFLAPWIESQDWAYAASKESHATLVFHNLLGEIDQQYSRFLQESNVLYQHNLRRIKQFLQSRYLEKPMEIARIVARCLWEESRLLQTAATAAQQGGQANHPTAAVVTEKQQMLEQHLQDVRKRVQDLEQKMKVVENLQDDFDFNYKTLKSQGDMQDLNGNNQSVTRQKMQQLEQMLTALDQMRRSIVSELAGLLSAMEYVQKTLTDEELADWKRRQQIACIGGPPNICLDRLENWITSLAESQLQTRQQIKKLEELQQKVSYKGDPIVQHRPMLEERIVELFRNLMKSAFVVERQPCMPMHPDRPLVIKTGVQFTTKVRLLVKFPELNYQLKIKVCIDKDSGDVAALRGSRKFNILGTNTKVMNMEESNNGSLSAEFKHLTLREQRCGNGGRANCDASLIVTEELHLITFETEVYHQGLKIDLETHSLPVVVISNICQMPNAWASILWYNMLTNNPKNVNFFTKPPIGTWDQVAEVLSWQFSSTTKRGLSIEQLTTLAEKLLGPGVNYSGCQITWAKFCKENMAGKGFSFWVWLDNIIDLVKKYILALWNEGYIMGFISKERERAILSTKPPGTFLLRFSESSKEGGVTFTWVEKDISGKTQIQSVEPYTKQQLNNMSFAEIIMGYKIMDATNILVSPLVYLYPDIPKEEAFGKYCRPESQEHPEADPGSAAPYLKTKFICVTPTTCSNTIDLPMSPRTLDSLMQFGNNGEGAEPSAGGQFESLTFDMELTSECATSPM

Cc1ccc(N=CN(C)C=Nc2ccc(C)cc2C)c(C)c1
not listed: [17] | [18]
inactive: all other assays above

CCOc1cc(C(C)(C)C)ccc1C1COC(c2c(F)cccc2F)=N1 (stereo not drawn)
active: [2] 4.11 µM | [3] 33 µM | [4] 52.9 µM | MYC, MYC (gene 4609) 33 µM
not listed: [18]
inactive: all other assays above

CO/N=C(/C1=NOCCO1)c1ccccc1Oc1ncnc(Oc2ccccc2Cl)c1F
active: [2] 13.3 µM | [3] 30.1 µM | [4] 23.2 µM | [5] 26.4 µM | [6] 50 µM | MYC, MYC (gene 4609) 29.9 µM | [7] 50 µM | [8] 5.88 µM | [11] 24.8 µM | [12] 11.7 µM | [13] 50 µM | [15] 6.5 µM | [16] 31.1 µM
inactive: [1] | [17] | [9] | [10] | [14]

Cc1c(COC(=O)[C@@H]2[C@H](/C=C(\Cl)C(F)(F)F)C2(C)C)cccc1-c1ccccc1
active: [17] 0.703 µM
inactive: all other assays above

CC1(C)CCC(=Cc2ccc(Cl)cc2)C1(O)Cn1cncn1 (stereo not drawn)
not listed: [17] | [18]
inactive: all other assays above

CNC(=O)N(C)c1nnc(C(C)(C)C)s1
not listed: [2] | [18]
inactive: all other assays above

COCc1cnc(C2=NC(C)(C(C)C)C(=O)N2)c(C(=O)O)c1 (stereo not drawn)
not listed: [17] | [18]
inactive: all other assays above

COC(=O)NS(=O)(=O)c1ccc(N)cc1
not listed: [18]
inactive: all other assays above

Cc1nc(N(C)C)nc(OC(=O)N(C)C)c1C
not listed: [17] | [18]
inactive: all other assays above
